In PubChem BioAssay (EPA / NIEHS):
Values joined by “and” are separate entries in the source; they are usually repeats but may differ in a detail not shown here. Equal entries are not always repeated. Records with an inconclusive call do not appear. Some compounds were tested as several samples or in several runs, with calls that do not always agree. Active and inactive are the calls of the source. How the source made its calls, unless noted: active means hit-call score of the fitted dose curve at least 0.9, where 1 is the maximum; inconclusive means response in the unintended direction; inactive means score below 0.9.

Legend:
[1] = target: human RAR-related Orphan Receptor gamma (RORg), RORC (gene 6097) (UniProt P51449); assay: ATG_RORg_TRANS: Attagene TRANS-FACTORIAL HepG2 Assay for human RAR-related Orphan Receptor gamma (RORg) (AID 2283011)
human RAR-related Orphan Receptor gamma (RORg), RORC (gene 6097), sequence (P51449 whole entry, looked up, the tested form may be a part): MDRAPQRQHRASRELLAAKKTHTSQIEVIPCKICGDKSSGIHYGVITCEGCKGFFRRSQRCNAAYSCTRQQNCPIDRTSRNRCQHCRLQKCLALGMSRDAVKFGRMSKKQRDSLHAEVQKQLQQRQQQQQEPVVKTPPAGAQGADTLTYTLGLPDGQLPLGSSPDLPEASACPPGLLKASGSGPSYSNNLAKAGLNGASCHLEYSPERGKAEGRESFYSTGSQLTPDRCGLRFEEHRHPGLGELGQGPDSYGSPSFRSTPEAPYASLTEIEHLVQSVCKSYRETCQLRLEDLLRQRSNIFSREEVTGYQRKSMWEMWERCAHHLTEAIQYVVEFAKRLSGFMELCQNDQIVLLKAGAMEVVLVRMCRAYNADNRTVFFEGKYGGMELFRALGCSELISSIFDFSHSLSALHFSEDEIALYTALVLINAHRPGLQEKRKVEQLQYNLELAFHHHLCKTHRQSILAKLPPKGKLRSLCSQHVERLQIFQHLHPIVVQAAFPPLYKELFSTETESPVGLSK
Procedure, shortened: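 Chimeric RORg-Gal4 transactivation in transfected HepG2; 24 h exposure; RT-PCR/capillary electrophoresis readout of reporter mRNA, DMSO baseline.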

[2] = read-out: E-selectin (Homo sapiens) (UniProt P16581); assay: BSK_3C_Eselectin: BioMAP Diversity Plus: 3C Assay for Eselectin Biomarker Activity (AID 2283015; active means hit-call score of the fitted dose curve at least 0.9, where 1 is the maximum; inactive means score below 0.9); conditions: primary human endothelial cells (HUVEC); actives raise or lower the signal
Procedure, shortened: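 Endpoint derived by bidirectional fitting against DMSO vehicle; signal is ELISA-detected E-selectin from primary HUVEC at 24 h post-dosing, with parallel SRB staining (0.1% SRB, 560 nm) flagging cytotoxicity.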

[3] = read-out: Interleukin-1 alpha (IL1a), IL1A (gene 3552); assay: BSK_BE3C_IL1a: BioMAP Diversity Plus: BE3C Assay for Interleukin-1 alpha (IL1a) Biomarker Activity (AID 2283016; active means hit-call score of the fitted dose curve at least 0.9, where 1 is the maximum; inactive means score below 0.9); conditions: primary human bronchial epithelial cells; actives raise or lower the signal
Procedure, shortened: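 BE3C primary human bronchial epithelium; cpd 24 h; IL-1a by ELISA; bidirectional fit vs DMSO; parallel SRB (0.1% SRB, 10% TCA fix, 560 nm) for cytotoxicity.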

[4] = read-out: Monocyte Chemoattractant Protein-1 (MCP1), CCL2 (gene 6347); assay: BSK_3C_MCP1: BioMAP Diversity Plus: 3C Assay for Monocyte Chemoattractant Protein-1 (MCP1) Biomarker Activity (AID 2283017; active means hit-call score of the fitted dose curve at least 0.9, where 1 is the maximum; inactive means score below 0.9); conditions: primary human endothelial cells (HUVEC); actives raise or lower the signal
Procedure, shortened: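 Using human vascular primary endothelium, researchers measured MCP-1 by ELISA 24 h after treatment, with DMSO serving as negative control for bidirectional fitting.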

[5] = read-out: Monocyte Chemoattractant Protein-1 (MCP1), CCL2 (gene 6347); assay: BSK_4H_MCP1: BioMAP Diversity Plus: 4H Assay for Monocyte Chemoattractant Protein-1 (MCP1) Biomarker Activity (AID 2283018; active means hit-call score of the fitted dose curve at least 0.9, where 1 is the maximum; inactive means score below 0.9); conditions: primary human endothelial cells (HUVEC); actives raise or lower the signal
Procedure, shortened: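 ELISA read-out of MCP-1 from human vascular endothelial primary cells taken at 24 hours after compound exposure. Activity was fitted in both directions relative to DMSO, which served as negative control.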

[6] = read-out: Human Leukocyte Antigen - DR isotype (HLADR), HLA-DRA (gene 3122); assay: BSK_3C_HLADR: BioMAP Diversity Plus: 3C Assay for Human Leukocyte Antigen - DR isotype (HLADR) Biomarker Activity (AID 2283019; active means hit-call score of the fitted dose curve at least 0.9, where 1 is the maximum; inactive means score below 0.9); conditions: primary human endothelial cells (HUVEC); actives raise or lower the signal
Procedure, shortened: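 Compound added to primary HUVEC cultures, 24 h incubation, then HLA-DR determined by ELISA; endpoint derived by bidirectional fitting relative to DMSO negative control.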

[7] = read-out: Interleukin-8 (IL8), CXCL8 (gene 3576); assay: BSK_3C_IL8: BioMAP Diversity Plus: 3C Assay for Interleukin-8 (IL8) Biomarker Activity (AID 2283020; active means hit-call score of the fitted dose curve at least 0.9, where 1 is the maximum; inactive means score below 0.9); conditions: primary human endothelial cells (HUVEC); actives raise or lower the signal
Procedure, shortened: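 ELISA read-out of IL-8 from human umbilical vein endothelium, measured 24 h after chemical dosing. Activity is expressed relative to DMSO negative control, with both increases and decreases fitted.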

[8] = read-out: Monokine induced gamma interferon (MIG), CXCL9 (gene 4283); assay: BSK_3C_MIG: BioMAP Diversity Plus: 3C Assay for Monokine induced gamma interferon (MIG) Biomarker Activity (AID 2283021; active means hit-call score of the fitted dose curve at least 0.9, where 1 is the maximum; inactive means score below 0.9); conditions: primary human endothelial cells (HUVEC); actives raise or lower the signal
Procedure, shortened: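 Read-out is ELISA detection of MIG on human umbilical vein endothelial cells, taken 24 h after dosing. Gain or loss of signal was scored relative to DMSO controls using bidirectional curve fitting.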

[9] = target: human Vitamin D Receptor (VDR), VDR (gene 7421) (UniProt P11473); assay: ATG_VDR_TRANS: Attagene TRANS-FACTORIAL HepG2 Assay for human Vitamin D Receptor (VDR) (AID 2283022)
human Vitamin D Receptor (VDR), VDR (gene 7421), sequence (P11473 whole entry, looked up): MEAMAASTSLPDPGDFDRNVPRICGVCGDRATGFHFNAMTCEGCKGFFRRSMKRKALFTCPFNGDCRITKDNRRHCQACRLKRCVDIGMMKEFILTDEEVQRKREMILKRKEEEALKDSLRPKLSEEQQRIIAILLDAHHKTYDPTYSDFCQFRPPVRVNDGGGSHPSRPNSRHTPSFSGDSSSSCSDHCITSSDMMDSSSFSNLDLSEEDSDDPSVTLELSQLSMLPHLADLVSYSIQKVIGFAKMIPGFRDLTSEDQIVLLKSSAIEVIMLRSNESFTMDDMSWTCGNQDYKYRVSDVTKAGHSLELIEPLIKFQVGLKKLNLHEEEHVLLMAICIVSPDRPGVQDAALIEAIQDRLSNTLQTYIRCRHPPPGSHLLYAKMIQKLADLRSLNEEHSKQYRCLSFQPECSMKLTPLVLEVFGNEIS
Procedure, shortened: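 Multiplexed TRANS reporter in HepG2; 24 h treatment; reporter mRNA by RT-PCR plus capillary electrophoresis; upregulation scored relative to DMSO.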

[10] = BSK_3C_SRB: Viability Assessment in the BioMAP Diversity Plus: 3C Assay (AID 2283023; active means hit-call score of the fitted dose curve at least 0.9, where 1 is the maximum; inactive means score below 0.9;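 further: fitted both ways against DMSO so a hit may be signal rise or drop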); conditions: primary human endothelial cells (HUVEC)
Procedure, shortened: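 Overt cytotoxicity is gauged in parallel confluent HUVEC cultures by SRB total-protein staining at the time of biomarker measurement, 24 h after dosing. Gain or loss of signal is fitted versus DMSO.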

[11] = read-out: Matrix Metallopeptidase 1 (MMP1), MMP1 (gene 4312); assay: BSK_BE3C_MMP1: BioMAP Diversity Plus: BE3C Assay for Matrix Metallopeptidase 1 (MMP1) Biomarker Activity (AID 2283024; active means hit-call score of the fitted dose curve at least 0.9, where 1 is the maximum; inactive means score below 0.9); conditions: primary human bronchial epithelial cells; actives raise or lower the signal
Procedure, shortened: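 Human bronchial epithelial cells (BE3C system) exposed to compound for 24 h; MMP1 then quantified by ELISA. Activity was fitted in both directions relative to DMSO.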

[12] = read-out: Pselectin, SELP (gene 6403); assay: BSK_4H_Pselectin: BioMAP Diversity Plus: 4H Assay for Pselectin Biomarker Activity (AID 2283026; active means hit-call score of the fitted dose curve at least 0.9, where 1 is the maximum; inactive means score below 0.9); conditions: primary human endothelial cells (HUVEC); actives raise or lower the signal
Procedure, shortened: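 ELISA read-out of P-selectin on human umbilical vein endothelium after 24 h of dosing. Values derive from bidirectional fitting relative to DMSO. Parallel SRB protein staining flagged overt cytotoxicity.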

[13] = BSK_4H_SRB: Viability Assessment in the BioMAP Diversity Plus: 4H Assay (AID 2283027; active means hit-call score of the fitted dose curve at least 0.9, where 1 is the maximum; inactive means score below 0.9;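 further: cells exposed to compound for 24 h before staining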); conditions: primary human endothelial cells (HUVEC)
Procedure, shortened: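 Human umbilical vein endothelial cells, 24 h after chemical dosing; total protein measured by 0.1% sulforhodamine B staining after 10% TCA fixation, read at 560 nm. Bidirectional fitting against DMSO.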

[14] = BSK_BE3C_SRB: Viability Assessment in the BioMAP Diversity Plus: BE3C Assay (AID 2283028; active means hit-call score of the fitted dose curve at least 0.9, where 1 is the maximum; inactive means score below 0.9); conditions: primary human bronchial epithelial cells
Procedure, shortened: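 SRB total-protein staining (0.1%, after TCA fixation) of chemically dosed human bronchial epithelial primary cells at 24 h; DMSO serves as the negative control for bidirectional curve fitting.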

[15] = target: human Retinoid X Receptor beta (RXRb), RXRB (gene 6257) (UniProt P28702); assay: ATG_RXRb_TRANS: Attagene TRANS-FACTORIAL HepG2 Assay for human Retinoid X Receptor beta (RXRb) (AID 2283013)
human Retinoid X Receptor beta (RXRb), RXRB (gene 6257), sequence (P28702 whole entry, looked up, the tested form may be a part): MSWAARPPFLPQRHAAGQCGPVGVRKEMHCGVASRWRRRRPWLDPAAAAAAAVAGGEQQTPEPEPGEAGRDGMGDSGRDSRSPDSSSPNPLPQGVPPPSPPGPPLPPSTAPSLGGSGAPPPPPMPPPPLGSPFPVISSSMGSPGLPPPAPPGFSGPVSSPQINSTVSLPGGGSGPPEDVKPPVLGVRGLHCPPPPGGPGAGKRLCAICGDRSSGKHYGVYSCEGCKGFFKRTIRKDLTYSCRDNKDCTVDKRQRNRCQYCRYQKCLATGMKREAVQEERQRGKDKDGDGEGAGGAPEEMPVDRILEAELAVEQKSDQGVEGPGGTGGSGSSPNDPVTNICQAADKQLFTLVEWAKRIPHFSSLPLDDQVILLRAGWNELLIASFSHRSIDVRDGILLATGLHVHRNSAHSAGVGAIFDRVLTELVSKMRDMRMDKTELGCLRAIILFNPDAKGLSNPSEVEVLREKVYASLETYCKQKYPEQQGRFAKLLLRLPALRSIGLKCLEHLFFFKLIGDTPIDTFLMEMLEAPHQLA
Procedure, shortened: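 Transfect HepG2 with GAL4-UAS multi-reporter constructs (chimeric NR-Gal4, TRANS format); dose compound 24 h; isolate RNA, RT-PCR, FAM primer extension, HpaI digest; quantify by capillary electrophoresis; positive direction vs DMSO.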

[16] = target: human Thyroid Receptor alpha (THRa1), THRA (gene 7067) (UniProt P10827); assay: ATG_THRa1_TRANS: Attagene TRANS-FACTORIAL HepG2 Assay for human Thyroid Receptor alpha (THRa1) (AID 2283014)
human Thyroid Receptor alpha (THRa1), THRA (gene 7067), sequence (P10827 whole entry, looked up, the tested form may be a part): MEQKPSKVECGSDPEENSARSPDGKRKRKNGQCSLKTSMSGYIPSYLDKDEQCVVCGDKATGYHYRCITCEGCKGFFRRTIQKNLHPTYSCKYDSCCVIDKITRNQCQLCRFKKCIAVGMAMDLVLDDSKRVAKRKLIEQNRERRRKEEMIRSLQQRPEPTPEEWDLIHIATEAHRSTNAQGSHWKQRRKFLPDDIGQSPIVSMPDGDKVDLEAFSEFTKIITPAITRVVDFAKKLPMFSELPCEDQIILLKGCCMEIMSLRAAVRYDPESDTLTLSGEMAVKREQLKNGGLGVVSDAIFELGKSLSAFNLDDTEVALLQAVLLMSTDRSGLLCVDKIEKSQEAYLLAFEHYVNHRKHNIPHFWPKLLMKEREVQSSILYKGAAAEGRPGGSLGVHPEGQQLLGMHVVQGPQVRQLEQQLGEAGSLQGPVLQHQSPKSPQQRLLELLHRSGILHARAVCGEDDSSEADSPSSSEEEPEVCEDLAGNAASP
Procedure, shortened: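 Measured here is mRNA from a GAL4-UAS reporter in transfected HepG2 cells carrying a Gal4-fused receptor, 24 h post-dose. DMSO served as negative control and baseline.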

[17] = BSK_3C_Vis: BioMAP Diversity Plus: 3C Assay for Morphology Visualization (AID 2283025; active means hit-call score of the fitted dose curve at least 0.9, where 1 is the maximum; inactive means score below 0.9;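 further: fitted both ways so gain or loss versus DMSO counts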); conditions: primary human endothelial cells (HUVEC)
Procedure, shortened: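 Chemicals were added to primary human umbilical vein endothelium, cells were incubated 24 h, and morphology was then visualized by light microscopy. Gain or loss of signal was fitted bidirectionally relative to DMSO.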

[18] = target: Retinoic acid receptor RXR-alpha (Homo sapiens) (UniProt P19793); assay: ATG_RXRa_TRANS: Attagene TRANS-FACTORIAL HepG2 Assay for human Retinoid X Receptor alpha (RXRa) (AID 2283012)
Retinoic acid receptor RXR-alpha (Homo sapiens), sequence (P19793 whole entry, looked up, the tested form may be a part): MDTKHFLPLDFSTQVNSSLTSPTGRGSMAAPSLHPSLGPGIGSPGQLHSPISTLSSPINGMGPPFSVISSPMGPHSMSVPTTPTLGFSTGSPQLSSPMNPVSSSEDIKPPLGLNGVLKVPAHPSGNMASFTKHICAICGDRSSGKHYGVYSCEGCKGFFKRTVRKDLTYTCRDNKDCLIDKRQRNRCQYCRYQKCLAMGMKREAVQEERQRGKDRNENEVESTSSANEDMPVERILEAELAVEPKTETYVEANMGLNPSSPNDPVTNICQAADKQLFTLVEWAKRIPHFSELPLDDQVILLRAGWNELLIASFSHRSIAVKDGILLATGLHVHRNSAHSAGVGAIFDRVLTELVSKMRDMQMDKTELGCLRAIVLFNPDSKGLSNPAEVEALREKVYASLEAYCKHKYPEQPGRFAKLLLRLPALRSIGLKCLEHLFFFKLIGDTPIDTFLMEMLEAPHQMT
Procedure, shortened: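 Transient transfection of human HepG2 with multiple GAL4-UAS reporter constructs; 24 h compound exposure; total RNA isolated, reverse-transcribed, PCR-amplified, 6-FAM labelled, HpaI-cut, resolved by capillary electrophoresis. Positive-direction fit versus DMSO.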

Measured: AC50

E-selectin (Homo sapiens), sequence (P16581 whole entry, looked up): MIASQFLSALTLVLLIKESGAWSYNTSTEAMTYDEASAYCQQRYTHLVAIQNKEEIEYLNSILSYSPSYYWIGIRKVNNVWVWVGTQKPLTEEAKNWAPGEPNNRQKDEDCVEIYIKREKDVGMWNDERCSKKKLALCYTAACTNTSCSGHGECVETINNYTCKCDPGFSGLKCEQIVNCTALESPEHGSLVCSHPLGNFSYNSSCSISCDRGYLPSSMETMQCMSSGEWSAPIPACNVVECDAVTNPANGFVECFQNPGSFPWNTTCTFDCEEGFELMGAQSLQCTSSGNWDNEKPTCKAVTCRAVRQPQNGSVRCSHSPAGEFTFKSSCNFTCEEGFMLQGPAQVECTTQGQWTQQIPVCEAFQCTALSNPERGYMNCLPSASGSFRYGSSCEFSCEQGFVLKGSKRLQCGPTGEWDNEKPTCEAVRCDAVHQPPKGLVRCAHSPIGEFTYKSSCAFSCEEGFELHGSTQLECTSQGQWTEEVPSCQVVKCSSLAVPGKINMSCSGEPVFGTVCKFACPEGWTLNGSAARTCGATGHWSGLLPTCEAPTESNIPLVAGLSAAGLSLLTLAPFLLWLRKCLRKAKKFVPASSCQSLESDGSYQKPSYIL

CCCCCCCCCCCC(=O)N(C)CC(=O)O
inactive: [1] | [2] | [3] | [4] | [5] | [6] | [7] | [8] | [9] | [10] | [12] | [13] | [14]
active: [11] 8.01 µM and 15.5 µM | [12] 1.89 µM

CC=C(C)C=CC=C(C)C
active: [2] 20 µM | [6] 20 µM
not listed: [9] | [18]
inactive: all other assays above

C=CC(C)(O)CC/C=C(\C)CC (stereo not given)
inactive: [18] | [15]

[Cl][Eu]([Cl])[Cl]
inactive: [1] | [15]

Cc1cc(C)n(CO)n1
inactive: [1] | [15] | [9]

CC(C)c1ccc(O)c(C(C)C)c1
active: [18] 54.6 µM | [15] 9.23 µM

CCN(CC)c1cccc(C)c1
inactive: [1] | [15] | [9]

CCCCOC(=O)C(C)CC (stereo not given)
inactive: [1] | [15] | [9]

C[Si](C)(C)N[Si](C)(C)C
inactive: [1] | [15] | [16] | [9]

CCOC(=O)c1ccccc1C
inactive: [1] | [16]

CCC(C)(O)CCCC(C)C (stereo not given)
inactive: [18] | [15] | [16]

CCCCC(CC)COS(=O)(=O)O (stereo not given)
inactive: [1] | [16] | [9]

O=C1CCCN1C1CCCCC1
inactive: [1] | [15]

CCCCCCCCCCCC(=O)OCC
inactive: [1] | [15] | [9]

CCCC1CCCC(=O)O1 (stereo not given)
inactive: [18] | [15] | [16]

CCCCC1CCC(=O)O1 (stereo not given)
inactive: [18] | [15]

CCCCC(C=O)CC (stereo not given)
inactive: [18] | [15]

CC(Cl)COP(=O)(OCC(C)Cl)OCC(C)Cl (stereo not given)
not listed: [1]
inactive: all other assays above

CC(C)CCOCc1ccccc1
inactive: [1] | [15] | [9]

CCCCCCCC(=O)OCC
inactive: [18] | [15]

C=CCCCCCCCCO
inactive: [18] | [15] | [16]
